In paper PMC4336329 (PLoS ONE, 2015):
The whole screen tested about 310,000 compounds, of which about 14,000 (4.5%) showed an effect of 50% or more. Effects have a minus sign here. Shown is part of a subset that was picked to be rich in strong results.

Target: human ether-à-go-go-related gene (hERG) potassium channel (human, UniProt Q12809)
Experiment: primary screen, population patch clamp on CHO cells stably expressing hERG; higher = less effect of the substance
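Further: peak tail current of the secondary pulse compared with the same well before compound.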

Sequence of human ether-à-go-go-related gene (hERG) potassium channel (Q12809 whole entry, looked up): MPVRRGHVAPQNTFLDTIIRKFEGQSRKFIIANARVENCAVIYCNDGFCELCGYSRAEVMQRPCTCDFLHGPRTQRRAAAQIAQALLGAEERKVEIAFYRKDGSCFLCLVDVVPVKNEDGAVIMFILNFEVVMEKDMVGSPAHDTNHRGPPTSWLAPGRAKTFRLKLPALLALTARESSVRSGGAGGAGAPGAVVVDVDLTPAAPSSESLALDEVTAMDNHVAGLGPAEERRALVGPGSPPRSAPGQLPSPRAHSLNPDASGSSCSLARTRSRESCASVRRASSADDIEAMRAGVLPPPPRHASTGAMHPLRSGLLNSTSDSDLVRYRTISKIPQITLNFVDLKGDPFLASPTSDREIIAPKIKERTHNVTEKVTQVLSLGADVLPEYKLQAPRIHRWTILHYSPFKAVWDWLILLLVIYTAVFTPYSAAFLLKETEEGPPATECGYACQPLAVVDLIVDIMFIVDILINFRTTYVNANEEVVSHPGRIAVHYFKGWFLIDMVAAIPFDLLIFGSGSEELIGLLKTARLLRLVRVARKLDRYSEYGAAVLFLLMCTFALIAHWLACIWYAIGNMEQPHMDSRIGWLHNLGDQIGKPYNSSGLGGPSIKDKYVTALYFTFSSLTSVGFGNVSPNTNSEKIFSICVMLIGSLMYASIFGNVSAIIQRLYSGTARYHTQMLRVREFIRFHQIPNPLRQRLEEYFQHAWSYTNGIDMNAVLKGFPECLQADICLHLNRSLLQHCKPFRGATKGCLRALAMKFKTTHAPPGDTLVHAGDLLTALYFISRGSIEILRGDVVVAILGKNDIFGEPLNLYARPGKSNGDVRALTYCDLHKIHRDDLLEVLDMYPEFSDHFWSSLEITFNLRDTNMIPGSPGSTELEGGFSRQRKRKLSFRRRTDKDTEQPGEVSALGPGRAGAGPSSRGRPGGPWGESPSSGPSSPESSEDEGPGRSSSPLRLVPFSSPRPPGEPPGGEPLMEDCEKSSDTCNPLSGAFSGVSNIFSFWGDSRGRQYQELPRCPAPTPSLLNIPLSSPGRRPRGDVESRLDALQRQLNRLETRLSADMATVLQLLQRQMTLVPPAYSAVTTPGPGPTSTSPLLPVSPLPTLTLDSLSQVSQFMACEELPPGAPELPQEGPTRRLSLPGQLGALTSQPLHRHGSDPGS

Row | Structure (SMILES) | hERG current change (%, negative = inhibition) at 10uM [%]
1 | O=C(N/N=C\c1cn(-c2ccccc2)nc1-c1ccccc1)c1ccc2c(c1)OCO2 | 11.3
2 | NC(=S)N/N=C/c1c[nH]c2ccc(OCc3ccccc3)cc12 | 6.65
3 | C/C(CC(=O)NCc1ccco1)=N\NC(=O)c1ccc([N+](=O)[O-])cc1Cl | 10.5
4 | N#CC1(NC(=O)CN2C(=O)NC3(CCCCCC3)C2=O)CCCCC1 | -0.951
5 | O=S(=O)(c1cccc(F)c1)N1CCC(CO)(Cc2cccc(F)c2)CC1 | -18.2
6 | CC(=O)c1cc2c(cc1NC(=O)CCc1c(C)nc3ncnn3c1C)OCO2 | -10.1
7 | COc1ccc(NCc2nnc(SCC(=O)Nc3ccccc3)n2C)cc1 | -12.5
8 | CCN(CC(=O)NCc1ccc(Cl)cc1)C(=O)c1cccc(S(=O)(=O)Nc2ccc(OC)cc2)c1 | -0.458
9 | O=C(c1ccco1)N1CCN(c2ccc([N+](=O)[O-])cc2Cl)CC1 | -71.4
10 | O=C(CN1CCCCCCC1)N/N=C/c1ccc(F)c(F)c1 | -33.7
11 | COc1ccc(/C=C/C(=O)OCC(=O)Nc2c(C)cccc2C)cc1 | 12.5
12 | Cc1ccsc1-c1nc(C(N)=O)c2[nH]c(=O)n(-c3ccc(Cl)cc3)c2n1 | 1.51
13 | CCOCCCNCc1cc(Br)ccc1OCc1ccccc1 | -68.1
14 | O=C(CSc1nnnn1-c1cccnc1)NCc1cccs1 | 9.62
15 | COc1ccc(C(CCNC(C)c2ccccc2)c2ccc(F)cc2)cc1 (centres unmarked) | -54.6
16 | O=C(NCC1CC1)c1ccccc1Cl | 11.6
17 | CCOc1ccc(Nc2nc(N)nc(CSC(=S)N3CCOCC3)n2)cc1 | -2
18 | CCN(c1ccccc1)S(=O)(=O)c1cccc(C(=O)NCC(c2ccco2)N2CCCC2)c1 (centres unmarked) | -59.3
19 | Cc1nc2scc(-c3ccccc3)c2c(=O)o1 | -12.7
20 | C=CCOc1ccc(/C=N/NC(=O)CN2CCCCC2)cc1OC | -61
21 | O=[N+]([O-])c1cccc(-c2c(-c3ccccc3)ncc3cc(F)ccc23)c1 | 0.428
22 | Fc1cccc(Cl)c1CSc1ccc2nnc(-c3ccccn3)n2n1 | -13.5

Row | Structure (SMILES) | hERG current change (%, negative = inhibition) at 10uM [%]
23 | Cc1ccc(C(=O)N2CCN(c3ccc([N+](=O)[O-])c(N4CCOCC4)c3)CC2)cc1 | -60
24 | Cc1ccc2nc(-c3cccnc3)oc2c1 | 5.22
25 | C=CS(=O)(=O)c1ccc(Oc2ccc(S(=O)(=O)C=C)cc2)cc1 | -64.3
26 | COc1ccc(/C=N/NC(=O)c2cc(C)n(-c3ccccc3)c2C)cc1OC | -53.2
27 | O=C1C2CCCN2C(=O)N1CCN1CCN(c2ccccc2)CC1 (centres unmarked) | -8
28 | O=C(NCCc1ccco1)C(=O)NCC1OCCCN1S(=O)(=O)c1cc(F)ccc1F (centres unmarked) | -8.36
29 | CCOC(=O)c1sc2nc(CN3CCN(c4cccc(C(F)(F)F)c4)CC3)[nH]c(=O)c2c1C | 8.43
30 | O=S(=O)(c1ccccc1)N1CCN(c2ccnc3cc(Cl)ccc23)CC1 | -84
31 | CN(C)CCOC(=O)C12CC3(C)CC(C)(CC(C)(C3)C1)C2.Cl | -7.13
32 | O=C(NCCO)/C(=C\c1ccc2c(c1)OCO2)NC(=O)c1ccc(Br)cc1 | -51.9
33 | CCOc1ccc(OCC)c(NC(=O)CN2CCN(C(=O)c3ccco3)CC2)c1 | -59
34 | COc1ccc2occ(C(=O)c3ccccc3)c2c1 | -15.3
35 | CN1CCN(C(=O)c2ccc(Cl)cc2)CC1 | 8.8
36 | COc1ccc(C(=O)NCc2nnc(SCC(=O)N3CCCCC3)o2)cc1 | 29.8
37 | C=CCn1c(=O)c(C(=O)NCc2ccccc2)c(O)c2ccccc21 | 15.4
38 | COc1cc(/C=C2\SC(=O)NC2=O)ccc1Oc1cnccn1 | 2.14
39 | O=C(NCCN1CCOCC1)c1cccc(Br)c1 | -3.21
40 | COc1cc(NC(=O)c2ccc(COCC(F)(F)F)cc2)cc(OC)c1OC | 1.25
41 | Cl.N=c1sccn1CC(=O)Nc1ccccc1-c1ccccc1 | -2.05
42 | Cc1ccc2c(c1)C(c1ccccc1)N(C(=O)c1ccc(Br)o1)CC(=O)N2 (centres unmarked) | -56.9
43 | CCn1cc(S(=O)(=O)N2CCCC2)cn1 | 8.1
44 | Cc1ccc(CSCCNC(=O)c2ccc(C)cc2)cc1 | 19.1

Row | Structure (SMILES) | hERG current change (%, negative = inhibition) at 10uM [%]
45 | CCOC(=O)C1=C(COC(=O)c2cccs2)NC(=O)NC1C (centres unmarked) | 6.08
46 | CCC(C)(C)NC(=O)C(c1cccnc1)N(C(=O)c1csnn1)c1ccccc1 (centres unmarked) | -22.7
47 | O=C(c1ccco1)N1CCN(C(=O)c2ccc(-c3ccccc3Cl)o2)CC1 | -67.6
48 | O=C(NCCc1ccccc1)C1CCN(C(=O)c2ccc(F)cc2)CC1 | -2.25
49 | CCOC(=O)N1CCN(C(=O)c2cccn3c(=O)c4cc(Cl)ccc4nc23)CC1 | -65.7
50 | O=C(NCC1CCCO1)c1ccc(COc2ccc(F)cc2)o1 (centres unmarked) | -5.59
51 | Cc1onc(-c2c(Cl)cccc2Cl)c1C(=O)N1CCN(c2ccccc2F)CC1 | 7.58
52 | Nc1nonc1-n1nnc(C(=O)N/N=C/c2cccc(Cl)c2)c1-c1cccs1 | 3.81
53 | CC(C)/C=C1\CCc2c([nH]c3ccccc23)C1=O | 9.91
54 | COc1ccc(/C=N/NC(=O)c2cc(-c3cccn3C)n[nH]2)cc1OC | -27.5
55 | O=C(CCC(=O)N1CCOCC1)NCc1cccc(C(F)(F)F)c1 | -0.171
56 | CN1CCN(/N=C/c2c(O)n(Cc3ccc(F)cc3)c(=O)[nH]c2=O)CC1 | 0.78
57 | COCCCNCCCCSc1ccc(Cl)cc1 | -37.9
58 | O=C(Nc1ccc(N2CCOCC2)c(Cl)c1)c1ccccc1F | 3.56
59 | CCCCn1nnnc1SCC(=O)NNC(=O)C1CCCCC1 | -1.79
60 | Cc1cc2c(cc1S(=O)(=O)NCc1ccc(Cl)cc1)OCC(=O)N2 | -57.9
61 | O=C(NC1CCN(C(=S)Nc2ccc(Cl)cc2)CC1)c1ccco1 | -72.8
62 | O=C(/C=C/c1ccc(Cl)cc1)NC(=S)NN1CCCCC1c1cccnc1 (centres unmarked) | -67
63 | COc1ccc(OC)c(S(=O)(=O)Nc2cc3c(cc2N2CCCC2)n(C)c(=O)c(=O)n3C)c1 | -50.7
64 | Br.O=C(CSc1nc2ccccc2c(=O)n1-c1ccccc1)c1cccc([N+](=O)[O-])c1 | -7.38
65 | O=C(Nc1ccc(N2CCOCC2)cc1)c1cccc(S(=O)(=O)N2CCCC2)c1 | 1.96
66 | Cc1c(OCC(F)(F)F)ccnc1CSc1nc2ccccc2[nH]1 | 20.6

Row | Structure (SMILES) | hERG current change (%, negative = inhibition) at 10uM [%]
67 | CCSc1nnc(NC(=O)CSc2nc3c(c(=O)n2CC)SC(C)C3)s1 (centres unmarked) | 6.95
68 | NC(=O)c1sc2cc(C(F)(F)F)cnc2c1-c1ccccc1 | 15.5
69 | COc1ccc(N2C(=O)C3C(C2=O)C3(c2ccccc2)c2ccccc2)cc1 (centres unmarked) | 0.0654
70 | Cc1cc(/C=C(\C#N)C(=O)O)c(C)n1CCC(C)C | 10.5
71 | COc1ncccc1C(=O)N1CCCC(N2CCN(c3ccc(F)cc3)CC2)C1 (centres unmarked) | -26.7
72 | O=C(Cc1ccccc1)Nc1ncccc1Cl | 6.6
73 | COc1ccc(CC(=O)NCc2nnc(SCC(=O)c3ccc(OC)cc3)n2C)cc1 | -3.61
74 | C=CCNC(=O)c1cc(-c2ccccc2O)on1 | 8.16
75 | Cc1nc(C(C)N(C)Cc2c(C(=O)N3CCCCC3)nc3c(C)cccn23)c(C)s1 (centres unmarked) | -22.7
76 | CC(C)COc1ccc(C(=O)N2C(=O)c3ccc(N)cc3C2=O)cc1 | 4.32
77 | c1ccc(CNc2ncnc3sccc23)cc1 | 9.9
78 | O=C(c1ccc(-c2ccccc2)cc1)N1CCN(c2ccccc2F)CC1 | 7.96
79 | Cc1ccc(S(=O)(=O)N(C)CCCC(=O)Nc2ccc(F)cc2)cc1 | -30.1
80 | CCn1c(C)[n+](CC)c2ccc(C(=O)N(C)c3ccccc3)cc21.[I-] | 37.4
81 | O=C(CNC(=O)c1cccc(Br)c1)N/N=C/c1cccnc1 | -14
82 | COc1ccc(S(=O)(=O)NCc2ccncc2)cc1NC(=O)c1ccc(Cl)cc1 | -67.4
83 | CCCCC(=O)NC(=S)Nc1cc(C(=O)O)ccc1Cl | 11.2
84 | COc1ccc(CCNCC2C(Oc3ccc(Cl)cc3)C(=O)N2c2ccccc2C)cc1OC.Cl (centres unmarked) | -41
85 | Nc1cc(=O)[nH]c(SCC(=O)NC2CCCc3ccccc32)n1 (centres unmarked) | 0.0692
86 | Cc1ccccc1OCC(=O)NNC=O | 22.9
